# Laboratory results taken from the supplement of paper PMC10646978.
# ± gives the standard deviation.
# Tests used:
# Details in all cases: modulator concentration 10 µM
# [1] = tested on: RAW-Dual (murine macrophage reporter line); assay: NF-kB reporter (SEAP) activity fold change vs agonist alone; higher = enhanced NF-kB activity
# Outline: (§1)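 RAW-Dual murine macrophage reporter cells were plated at 50 000 per well in 384-well plates, pin-transferred compound to 10 μM final, and pre-incubated for 1 hour at 37 °C before a PRR agonist was added and the cells incubated overnight. NF-κB activity was read from supernatant SEAP with QUANTI-Blue at 620 nm absorbance, and IRF activity from Lucia luciferase with QUANTI-Luc by luminescence. Each signal was expressed as fold change by dividing by the mean agonist-only control on the same plate. Two replicate plates were averaged, with errors obtained by propagation.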
# [2] = tested on: RAW-Dual (murine macrophage reporter line); assay: IRF reporter (Lucia luciferase) activity fold change vs agonist alone; higher = enhanced IRF activity
# Outline: as §1
# [3] = tested on: RAW-Dual (murine macrophage reporter line); assay: viability score (confluency relative to resting cells, overnight) (fraction); higher = more viable, active = viable (0.7 or more)
# Outline: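 RAW-Dual macrophages in 384-well plates were exposed overnight to compound at 10 μM final. Confluency was imaged with IncuCyte, and two confluency masks were generated with IncuCyte software over all imaged wells. The viability score is confluency expressed relative to resting cells. Compounds were called viable if both masks exceeded 70% of resting cells.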
# [4] = agonist: CpG ODN 1826 0.5 ug/mL
SMILES,"NF-kB reporter [1, 4]",NF-kB reporter ([1]; agonist: LPS 0.1 ug/mL),NF-kB reporter ([1]; agonist: MPLA […]),IRF reporter ([2]; agonist: 3'3'-cGAMP 10 ug/mL),IRF reporter ([2]; agonist: LPS 0.1 ug/mL),IRF reporter ([2]; agonist: MPLA […]),viability score [3]
Cc1c(C(=O)OC(C)C)sc(NC(=O)C(F)(F)F)c1C(=O)OC(C)C,1.4 ± 0.08,1.01 ± 0.076,1.05 ± 0.032,0.781 ± 0.028,0.937 ± 0.067,1.19 ± 0.22,0.993 (active)
Cc1nnc(C(C)C)n1C1CC2CCC(C1)N2CC[C@H](NC(=O)C1CCC(F)(F)CC1)c1ccccc1 (some centres not stated),0.928 ± 0.07,1.05 ± 0.069,1.03 ± 0.051,1.08 ± 0.2,0.973 ± 0.087,1.03 ± 0.11,1 (active)
COCCCC/C(=N\OCCN)c1ccc(C(F)(F)F)cc1.O=C(O)/C=C\C(=O)O,0.903 ± 0.072,0.902 ± 0.042,1.23 ± 0.15,0.829 ± 0.04,1.42 ± 0.083,1.67 ± 0.14,0.985 (active)
C[C@@H]1CCN(C(=O)CC#N)C[C@@H]1N(C)c1ncnc2[nH]ccc12.O=C(O)CC(O)(CC(=O)O)C(=O)O,1.05 ± 0.29,0.628 ± 0.047,0.885 ± 0.06,0.182 ± 0.0066,0.366 ± 0.056,0.507 ± 0.1,0.603 (inactive)
O=C(CSC1CCCCC1)Nc1ccc(Br)cc1,1 ± 0.33,0.949 ± 0.07,1.1 ± 0.07,0.671 ± 0.022,1.06 ± 0.12,1.12 ± 0.14,0.962 (active)
Cc1ccc(-c2cc(-c3ccccc3)nc(NN=Cc3ccc(F)cc3)n2)cc1,0.961 ± 0.17,1.23 ± 0.1,0.988 ± 0.13,1.02 ± 0.051,1.15 ± 0.11,1.48 ± 0.27,0.959 (active)
Cc1ccccc1N(CC(=O)NCCSc1ccc(Cl)cc1)S(=O)(=O)c1ccccc1,0.66 ± 0.079,1.01 ± 0.056,0.851 ± 0.056,0.64 ± 0.034,1.4 ± 0.11,1.1 ± 0.13,1 (active)
CC#CCn1c(N2CCC[C@@H](N)C2)nc2c1c(=O)n(Cc1nc(C)c3ccccc3n1)c(=O)n2C,1.05 ± 0.14,1.13 ± 0.22,1.02 ± 0.064,0.944 ± 0.035,1.34 ± 0.38,1.14 ± 0.16,1.01 (active)
Cc1ccc(-n2nnc3c(=O)n(CC(=O)N4CC(C)OC(C)C4)cnc32)cc1Cl (configuration not stated),1.12 ± 0.096,1.09 ± 0.089,0.885 ± 0.047,1.09 ± 0.057,1.14 ± 0.079,1.14 ± 0.34,0.976 (active)
CC(C)(CO)NC(=O)C(c1ccccc1)c1ccccc1,1.24 ± 0.14,0.961 ± 0.086,1 ± 0.041,0.937 ± 0.035,0.991 ± 0.051,0.896 ± 0.095,0.996 (active)
Br.COc1ccc2c3c1O[C@H]1C[C@@H](O)C=C[C@@]31CCN(C)C2,0.95 ± 0.071,1.03 ± 0.052,0.947 ± 0.024,0.912 ± 0.08,0.995 ± 0.042,1.11 ± 0.14,1.01 (active)
CCOc1ccc(N2CCN(CC(=O)O)C2=O)cc1,1.15 ± 0.32,1.06 ± 0.11,1.02 ± 0.1,0.917 ± 0.063,0.968 ± 0.12,1.15 ± 0.21,0.997 (active)
Br.CN(C)CCCC1(c2ccc(F)cc2)OCc2cc(C#N)ccc21 (configuration not stated),0.81 ± 0.12,1.02 ± 0.29,0.95 ± 0.07,0.801 ± 0.043,1.37 ± 0.4,1.39 ± 0.24,0.979 (active)
CCOc1ccccc1OCCCCOc1cccc(C)c1C,0.984 ± 0.1,1.03 ± 0.11,0.982 ± 0.061,1 ± 0.14,1.08 ± 0.13,1.1 ± 0.27,1 (active)
COc1cccc(-c2nnc(NC(=O)C3CC3)o2)c1,1.21 ± 0.071,0.987 ± 0.096,0.999 ± 0.037,0.95 ± 0.055,1.04 ± 0.057,1.11 ± 0.12,1 (active)
CC1=C(C(=O)OC(C)C)C(c2cccc([N+](=O)[O-])c2)C(C(=O)OC2CN(C(c3ccccc3)c3ccccc3)C2)=C(N)N1 (configuration not stated),1.58 ± 0.068,1.82 ± 0.15,2.56 ± 0.17,0.36 ± 0.021,1.66 ± 0.24,2.12 ± 0.44,0.902 (active)
CN1C(=O)C(=C2SC(=S)N(C(CCC(=O)O)C(=O)O)C2=O)c2ccccc21 (configuration not stated),0.793 ± 0.053,1.02 ± 0.07,0.845 ± 0.064,0.942 ± 0.035,1.28 ± 0.086,1.03 ± 0.093,1.01 (active)
CCOc1cccc2sc(=NC(=O)c3ccc(S(=O)(=O)N4CCOCC4)cc3)n(C)c12,0.991 ± 0.31,1.14 ± 0.16,0.989 ± 0.13,0.97 ± 0.025,1.06 ± 0.14,1.27 ± 0.15,0.995 (active)

SMILES,"NF-kB reporter [1, 4]",NF-kB reporter ([1]; agonist: LPS 0.1 ug/mL),NF-kB reporter ([1]; agonist: MPLA […]),IRF reporter ([2]; agonist: 3'3'-cGAMP 10 ug/mL),IRF reporter ([2]; agonist: LPS 0.1 ug/mL),IRF reporter ([2]; agonist: MPLA […]),viability score [3]
O=C1OC(c2ccc3ccccc3c2)=NC1=Cc1ccc(Br)c([N+](=O)[O-])c1,0.963 ± 0.15,0.878 ± 0.08,0.896 ± 0.1,0.861 ± 0.04,1.16 ± 0.11,1.19 ± 0.24,0.998 (active)
O=C(Nc1cc(C(F)(F)F)cc(C(F)(F)F)c1)c1c(F)cccc1F,0.953 ± 0.099,1.07 ± 0.075,0.911 ± 0.069,0.987 ± 0.07,1.29 ± 0.14,1.07 ± 0.072,1.01 (active)
CCOC(=O)CC(C)(O)P(=O)(OCC)OCC (configuration not stated),1.01 ± 0.066,1.08 ± 0.068,0.955 ± 0.069,1.04 ± 0.035,1.44 ± 0.2,1.18 ± 0.12,1 (active)
CN1CCOC(c2ccccc2)c2ccccc2C1.Cl (configuration not stated),1.11 ± 0.27,1.04 ± 0.052,1.05 ± 0.078,0.84 ± 0.031,1.36 ± 0.16,0.95 ± 0.23,1.01 (active)
COc1ccc2cc(Br)ccc2c1CC(=O)O,0.759 ± 0.06,0.954 ± 0.045,1.01 ± 0.087,0.918 ± 0.043,1.29 ± 0.076,1.33 ± 0.19,1.02 (active)
Cc1cccc(Sc2nccn3c(=O)n(CC(=O)N4CCN(c5ccccc5)CC4)nc23)c1,0.924 ± 0.081,0.589 ± 0.067,0.664 ± 0.043,0.28 ± 0.024,0.6 ± 0.041,0.733 ± 0.12,0.983 (active)
O=C(C=Cc1ccccc1)NC(NC(=S)Nc1cccc2cccnc12)C(Cl)(Cl)Cl (configuration not stated),0.507 ± 0.089,0.575 ± 0.067,0.624 ± 0.048,0.452 ± 0.027,1.01 ± 0.1,1.13 ± 0.25,1.01 (active)
COCC(C)(CNS(=O)(=O)c1ccccc1Br)OC (configuration not stated),0.978 ± 0.091,1.13 ± 0.091,0.933 ± 0.1,0.982 ± 0.049,1.07 ± 0.11,1.06 ± 0.18,0.993 (active)
Cc1cc(C(=O)O)n[nH]1,1.01 ± 0.077,0.891 ± 0.15,1.03 ± 0.12,1.06 ± 0.038,1.24 ± 0.14,1.34 ± 0.2,1.02 (active)
Clc1ccc(CN2CCN(c3ncnc4scc(-c5cccs5)c34)CC2)cc1,0.489 ± 0.028,1.28 ± 0.1,1.25 ± 0.074,1.16 ± 0.072,1.66 ± 0.12,1.51 ± 0.14,0.997 (active)
Nc1ncnc2c1ncn2[C@@H]1O[C@H](CO)[C@@H](O)[C@@H]1O.O,1.09 ± 0.064,1.02 ± 0.065,0.997 ± 0.058,0.714 ± 0.026,1.04 ± 0.13,1.18 ± 0.14,0.991 (active)
CCS(=O)(=O)O.COC(=O)c1ccc2c(c1)NC(=O)/C2=C(\Nc1ccc(N(C)C(=O)CN2CCN(C)CC2)cc1)c1ccccc1,0.115 ± 0.027,0.886 ± 0.044,2.23 ± 0.18,0.036 ± 0.002,0.177 ± 0.025,0.241 ± 0.028,0.839 (active)
CCN(CC)c1ccc(C=NNc2cc(N3CCOCC3)nc(N3CCOCC3)n2)cc1,0.894 ± 0.096,1.03 ± 0.11,0.994 ± 0.1,0.458 ± 0.07,1.28 ± 0.23,1.25 ± 0.17,0.994 (active)
CN1CCC[C@@H]1CCO[C@](C)(c1ccccc1)c1ccc(Cl)cc1.O=C(O)/C=C/C(=O)O,1.17 ± 0.29,1.01 ± 0.13,1.06 ± 0.1,0.526 ± 0.021,1.28 ± 0.17,1.63 ± 0.16,0.321 (inactive)
O=C(c1ccccc1)C1OC1(CBr)c1ccccc1 (configuration not stated),1.06 ± 0.06,0.76 ± 0.052,0.663 ± 0.039,0.0937 ± 0.0033,0.69 ± 0.072,0.913 ± 0.17,0.833 (active)
Cc1c(Cl)cccc1S(=O)(=O)NCc1ccnc(N2CCCC2=O)c1,1.01 ± 0.055,1.03 ± 0.094,0.92 ± 0.043,0.993 ± 0.057,1.07 ± 0.079,1.03 ± 0.093,0.957 (active)
CCN1C(=O)CC(NCCc2ccc(S(N)(=O)=O)cc2)C1=O (configuration not stated),0.979 ± 0.056,1.03 ± 0.074,0.905 ± 0.065,0.961 ± 0.035,1.46 ± 0.19,1.22 ± 0.16,0.997 (active)
CCOP(C)(=O)C(c1ccccc1)N(C)S(C)(=O)=O (configuration not stated),1.01 ± 0.089,1.04 ± 0.058,1.03 ± 0.062,1.03 ± 0.046,1.66 ± 0.19,1.22 ± 0.17,1.01 (active)
